The whole screen tested about 69,000 compounds, of which about 8,600 (12%) showed an effect of 50% or more. What follows is part of a selection rich in strong results, with near analogues and random picks from the rest.
Tested on: Plasmodium berghei
Assay: Screen against P. berghei liver stage (PbLuc), transformed with Luciferase, at 10uM
Assay type: functional, HepG2
Settings: tested at 10 uM

Row | Structure (SMILES) | INHIBITION [%]
1 | NC(=O)CNC1(c2ccc(Br)cc2)CCOCC1 | 19.4
2 | CN(C)C(=O)N1CCN(C(=O)c2ccc(Cl)c(Cl)c2)C(C)(C)C1 | 14.1
3 | c1ccc(C[C@H]2CN(Cc3nccs3)CC[C@@H]2OCC2CC2)cc1 | 62.5
4 | CNc1nc(CNC(=O)Nc2ccccc2SC)cs1 | 6.14
5 | COc1cc(CN2CC(=O)N(c3ccc(C)cc3)CC2C)cc(OC)c1 (stereo unspecified) | 46.6
6 | O=C(c1ccco1)N1CC[C@@H]2[C@H]1CCC(=O)N2c1ccccc1 | 30.3
7 | Cc1ccc(F)c2c1CCCN2C(=O)c1cn(CC(=O)N(C)C)nn1 | 29.1
8 | CCN1CCN(C(=O)NCc2cccc(-c3cnn(C)c3)c2)CC1 | 50.1
9 | NC(=O)CCC1CCCN(Cc2cnc(N3CCCCC3)nc2)C1 (stereo unspecified) | 67.8
10 | COc1cc(N2C[C@@H]3COC[C@@H](Cc4nc(C)no4)[C@@H]3C2)ncn1 | 65.7
11 | CN(C)c1ncnc2c1CCN(CC1CCCC1)CC2 | 38.1
12 | CN1CCCC(NC(=O)c2ccc(C(=O)c3cc[nH]c3)cc2)C1 (stereo unspecified) | 44.2
13 | O=C1N(CC2CCC2)CCCC12CCN(S(=O)(=O)c1cccnc1)C2 (stereo unspecified) | -21.8
14 | Cc1cnc(N2CCc3onc(COc4cccnc4)c3C2)nc1 | 32.1
15 | CN(Cc1ncc[nH]1)CC(c1cccs1)N1CCOCC1 (stereo unspecified) | 12.8
16 | CS(=O)(=O)NC[C@]12COC[C@H]1CN(Cc1ccc3c(c1)OCO3)C2 | 38.5
17 | Cc1ccc(N2CCC3(CCN(C(=O)c4ccsc4)C3)CC2)nn1 | 36.4
18 | Cc1ccc2c(c1)c(Sc1ccccc1)c(CC(=O)O)n2C | 12.8
19 | CCN(C)c1ccc(CNC(=O)CCn2cc(C)cn2)cc1F | 12.8
20 | Cc1cc(C)c(CNC(=O)N2CCN(c3ccccn3)CC2)c(=O)[nH]1 | 9.4
21 | CC(=O)N1[C@H](Cn2cncn2)C[C@@H]2CN(C(=O)c3ccoc3)CC[C@@H]21 | -22.1
22 | O=C(CCc1nccs1)N1CCCC(n2ccnc2)C1 (stereo unspecified) | -1.14
23 | c1nc2n(c1CN1CCCCC1)CCN(C1CCOC1)CC2 (stereo unspecified) | -33.9
24 | Cc1cnn(CC2CCCN2C(=O)c2ccc3c(c2)nnn3C)c1 (stereo unspecified) | 23.2

Row | Structure (SMILES) | INHIBITION [%]
25 | CCc1nnc(Nc2cccc(C3CCN(C(C)=O)CC3)n2)s1 | -28.6
26 | O=C(NCc1ccccc1CN1CCC(O)CC1)Nc1ccccn1 | 52
27 | CCN1CC2(CCC1=O)CCN(Cc1cccc(OC(F)F)c1)CC2 | -9.39
28 | Cc1cc(CN(C)CC2CCCCC2)no1 | 23.1
29 | COc1c(CNCc2ccc(N(C)C)nc2)c(C)nn1C | 11.25
30 | CCc1nccn1C1CCCN(C(=O)C2=NN(C)C(=O)CC2)C1 (stereo unspecified) | 53
31 | N[C@@H]1CCN(Cc2cccc(N3CCOCC3)c2)C[C@H]1O | 58.6
32 | COc1ccc(-n2ccc(C(=O)NCCN3CCCCCC3)n2)cc1 | 51.1
33 | CN1CCCC1CCNC(=O)Nc1ccccc1 (stereo unspecified) | 27.3
34 | CCS(=O)(=O)N1CCC(c2nc3ccc(-c4ccccc4)cn3n2)CC1 | 31.8
35 | CNC(=O)c1cc2c(nc1NCC1CC1)CCNCC2 | 9.72
36 | O=C(CN1CCS(=O)(=O)CC1)NC1CCCOc2ccccc21 (stereo unspecified) | 63.6
37 | Cc1nc(CN2CCCC(CCc3c(F)cccc3F)C2)c[nH]1 (stereo unspecified) | 25.1
38 | O=c1cc(-c2ccccc2)nc2n1CCCCC2 | 49
39 | Cc1ccsc1CN(Cc1ccccn1)CC(C)C | -21.5
40 | O=C(NC1CC1)c1cc(Sc2ncccn2)ccn1 | -17.1
41 | Cc1cnn(C2CCCN(C(=O)c3ccc(N4CCCC4)nn3)C2)c1 (stereo unspecified) | 25.1
42 | O=C(Cc1c[nH]c(=O)[nH]c1=O)N1CCCCC1CCc1ccccc1 (stereo unspecified) | -28
43 | O=C(c1coc(COc2cccc3cnccc23)n1)N1CCCCCC1 | 84.1
44 | COc1cccc(CCC2CCCCN2)c1 (stereo unspecified) | 36
45 | CC(C)Cn1ccc2c(NC(=O)c3n[nH]c4c3CCC4)cccc21 | 90.8
46 | CS(=O)(=O)CCSc1cccc(C#N)c1 | 7.84
47 | N#Cc1c(F)cccc1Nc1cnn(CC(O)CN2CCOCC2)c1 (stereo unspecified) | 44.9
48 | COc1ccc(CN2C[C@H]3CN(Cc4ccncc4)C(=O)[C@H]3C2)cc1 | 22.3

Row | Structure (SMILES) | INHIBITION [%]
49 | CC(C)CCNc1c(C#N)c2c(c3nncn13)CN(C)CC2 | 60.7
50 | CCCNc1ncc(-c2cc(C3CC3)nc(N)c2C#N)cn1 | 34.4
51 | COc1ccncc1NCc1cscn1 | 21.6
52 | CCCSCC(=O)N1CCCC(c2nccn2Cc2ccncc2)C1 (stereo unspecified) | 25
53 | COCCCN1CCCN(C(C)C(=O)Nc2ccnn2C(C)C)CC1 (stereo unspecified) | 0.139
54 | CC(C)(C)Cc1noc2ncc(C(=O)N3CCC3)cc12 | 29
55 | O=C(c1cc[nH]n1)N1CCCC1c1ccccn1 (stereo unspecified) | 13.5
56 | CC(C)=CCN1CCN(C(=O)C2CCS(=O)(=O)C2)CC1 (stereo unspecified) | 8.4
57 | CCOc1ccc(CNC(C)c2cccc(S(=O)(=O)NC)c2)cc1 (stereo unspecified) | 46.6
58 | CNC(=O)[C@H]1C[C@@H]2CN(S(=O)(=O)Cc3ccccc3)C[C@@H]2N1C | -15.7
59 | N#Cc1c(CN2CCCCC2Cn2cncn2)cn2ccccc12 (stereo unspecified) | 19.3
60 | Cn1cc(C(=O)O)c(-c2ccc(F)cc2F)n1 | 18
61 | COCCN1CCc2ccccc2NCCC1=O | 16.9
62 | CCN1CCOCC2(CCCN(C(=O)c3cccc(O)c3)C2)C1 (stereo unspecified) | 26
63 | O=C1CSC(c2ccc(Cl)cc2Cl)c2c(n(C3CCOCC3)[nH]c2=O)N1 (stereo unspecified) | 54.5
64 | CC(C)c1nn(C)c(N(C)C)c1CNCc1ccnc(N(C)C)c1 | -10.8
65 | COC(=O)[C@@H]1C[C@H](NC(=O)Cn2c(=O)cc(C)c3ccccc32)CN1C | -4.4
66 | CN1CCCC(c2cccc(-c3ccccc3F)n2)C1 (stereo unspecified) | 31.15
67 | O=C(NCC1CC1)[C@@H]1CCO[C@@H]2CCN(Cc3ccco3)C[C@H]21 | -22.8
68 | O=C(O)c1cc(-c2ccoc2)cc(S(=O)(=O)NC2CC2)c1 | 27.6
69 | Cc1cc2n(n1)CC(CNCc1cnn(-c3ccccc3)c1)CN2 (stereo unspecified) | 15.5
70 | c1cnc(N2CCC3(CC2)CN(CC2CC2)c2ccccc23)nc1 | 83.2
71 | COc1cc(C)nc(N2CCN(C(=O)c3cccc(C#N)c3)CC2)n1 | 8.64
72 | CCC(C)NC(=O)c1ccc(NC(=O)CCCn2cncn2)c(C)c1 (stereo unspecified) | 5.64

Row | Structure (SMILES) | INHIBITION [%]
73 | O=C(c1cccnc1)N1CCn2cc(CN3CCCC3)nc2C1 | 31.1
74 | CNc1cc(C2CCCN(S(=O)(=O)c3cn[nH]c3)C2)ccn1 (stereo unspecified) | 28
75 | CN1CCOC(CNCc2coc(-c3cccc(F)c3)n2)C1 (stereo unspecified) | 57.8
76 | CCOc1ccccc1OC1CCN(C(=O)c2c[nH]nn2)CC1 | 33.8
77 | COC(=O)c1ccc(N(C(=O)c2cc(Cl)ccn2)C(C)C)c(C)c1 | 19.4
78 | Cc1cc(C)nc(N2CCCC(c3cccc(-n4ccnc4)n3)C2)n1 (stereo unspecified) | 69.3
79 | CC(C)CN(Cc1ccccn1)Cc1ccccc1C(=O)O | 38.6
80 | O=C(NCC1COCc2c(-c3cccnc3)nnn2C1)c1cccs1 (stereo unspecified) | 43.2
81 | Cc1nc(C)n(CC2CCCN(CCOc3ccc(F)cc3)C2)n1 (stereo unspecified) | 4.52
82 | N#Cc1ccc(CN2CCCC2Cn2cccn2)c(F)c1 (stereo unspecified) | 25.6
83 | c1cc(-c2ccc3c(c2)C2(CCNCC2)CC3)ccn1 | 82.2
84 | CCN(Cc1ccncc1)c1cc(C2CCCNC2)nc(C)n1 (stereo unspecified) | 53.7
85 | Cc1ccc(-c2cc(CNC(=O)N3CCSCC3)on2)cc1 | -5.25
86 | c1nc2n(c1CN1CCCC1)CCN(C1CCOCC1)CC2 | 80
87 | CC(C)CNC(=O)c1nc2c(s1)CCN(C(=O)c1cccnc1)CC2 | -47.5
88 | CN(Cc1ccco1)Cc1ccccc1CNC(=O)c1cnccn1 | 63.3
89 | O=C1CCC(=O)N1c1nn(Cc2cccc(F)c2)cc1Cl | 14.5
90 | Cc1ccc(NC2COC3(CCN(CC(C)C)CC3)C2)nn1 (stereo unspecified) | 46.7
91 | CS(=O)(=O)c1cc(Cl)cnc1C1CCN(C(=O)C2CCOCC2)CC1 | 24.8535
92 | N#Cc1c(C2CC2)cc(-c2ccc(F)c(F)c2)nc1N | -42.8
93 | CCCc1nnc2sc(C3CCN(CCOC)CC3)nn12 | 31.2
94 | Cc1c(C2CC(=O)Nc3c2cnn3C(C)(C)C)cnn1C (stereo unspecified) | -56.7
95 | CN(C)c1ncccc1CNS(=O)(=O)c1ccc(F)c(F)c1 | 11.2
96 | Cc1cn2c(=O)c(-c3ccnc(NC4CCOCC4)n3)cnc2s1 | -9.27

Row | Structure (SMILES) | INHIBITION [%]
97 | CN(C)S(=O)(=O)N1C[C@@H](OCc2ccccn2)[C@H]2OCCC[C@H]21 | 56.1
98 | CCCS(=O)(=O)N1CCCC(CCC(=O)N(C)CCc2ccccn2)C1 (stereo unspecified) | 27.6
99 | CCc1ccc(CN2CCN(c3ccc(C#N)cc3)C(=O)C2)nc1 | 62.4
100 | CCSCc1cccc(NCc2cccnc2)c1 | 61.6
101 | O=C([C@@H]1COC[C@H]2CN(c3ccncn3)C[C@H]21)N1CCCCO1 | -11.6
102 | Cc1cc(NC(=O)N(Cc2ccc(C#N)cc2)C(C)C)no1 | 6.33
103 | CCC1c2ccsc2CCN1C(=O)NCc1cccnc1OC (stereo unspecified) | 9.383
104 | NC(=O)CC1c2cccnc2C(=O)N1Cc1ccccc1 (stereo unspecified) | -16.4
105 | CC(C)c1ncc2c(n1)CN(Cc1nc(-c3cccs3)no1)CC2 | 65.1
106 | CC(=O)N1[C@H](CN(C)C)C[C@@H]2CN(C(=O)c3ccno3)CC[C@@H]21 | 17.4
107 | COCC1CCN(C(=O)c2cc(O)nc(CC(C)C)c2)CC1 | 51.1
108 | CN(Cc1nccn1C)S(=O)(=O)N1CCCC1c1ccco1 (stereo unspecified) | 15.7
109 | O=C([C@@H]1CCCO1)N1CCN(Cc2ccncc2)c2ncccc2C1 | 40.3
110 | c1cncc(CNCc2cccs2)c1 | 6.26
111 | CCSc1ccc(C(=O)N2CC[C@](O)(CC)[C@H](O)C2)s1 | 53.9
112 | CC(C)(C)S(=O)(=O)c1ccc(N2CCC(n3cccn3)CC2)cn1 | -8.66
113 | Cc1nc(CN2CCCC(Nc3ncnc4c3CCC4)C2)no1 (stereo unspecified) | 85.1
114 | Cc1cc(C(=O)NS(=O)(=O)Cc2ccon2)c(C)n1C(C)C | 56.1
115 | CC(C)Cn1cnc2ccc(NC(=O)CCCn3cccn3)cc2c1=O | 13.2
116 | CCS(=O)(=O)NCCCNCc1c(C)nn(C)c1N(C)C | 23.25

Reference: ChEMBL document CHEMBL4513216, “Probing the Open Global Health Chemical Diversity Library for Multistage-Active Starting Points for Next-Generation Antimalarials” (ACS Infect Dis, 2020)
